Results filed as inconclusive are left out. The source made the active and inactive calls. Unless noted, calls come from the whole dose curve. Starred links: 1 amine or outer side, 2 acyl side, 3 side chain; linkers in the order of their positions; H or OH if unused. Positions of bridges follow the written chain, without caps; N, C: chain ends. Non-standard residues stand in square brackets, D forms with d. Residues, ends and D or L forms follow the SMILES beside them. Chains are numbered I, II in the order given. *: point of attachment. Actinocin(9to1) = Cc1c2oc3c(C)ccc(C(=O)[*:1])c3nc-2c(C(=O)[*:2])c(N)c1=O; NMeV = CN[CH](C(=O)O)C(C)C; Nva = CCC[C@H](N)C(=O)O; Cbz = O=C(OCc1ccccc1)*; Sar = CNCC(=O)O

The nature of experiment [1]: Quantitative High-Throughput drug screen in 47 multiple myeloma cell lines against the NCATS MIPE library collection: KMS28BM_JCRB cell viability assay (AID 1919874; active = well fitted cell-killing curve with a large enough effect; note: nearly all actives have a fitted effect of over 35% in size; note: potency is the fitted concentration of half-maximal effect). The procedure, abridged:
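Myeloma cells (500/well) treated with MIPE 4.0 compounds for 48 h at 37 °C, 5% CO2. Viability read as ATP via CellTiter-Glo luminescence after 5 min at RT; DMSO-only wells = 100%, media-only = 0% viability.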

A short description of experiment [2]: qHTS drug screen for cell cycle checkpoint inhibitors in PARPi-resistant BRCA-mutant ovarian cancer cell lines. (AID 1963452). The conditions noted are these: PEO1/OlaR viability, CellTiter-Glo luminescence, 96 h, stronger effect = lower value. In short, it runs like this:
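PEO1, PEO4 and PEO1/OlaR ovarian cancer cells, 600 per well, exposed 96 h at 37C to a dilution series. Viability read by CellTiter-Glo luminescence, normalized to DMSO and empty wells; activity summarized as Z-AUC.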
Background: Quantitative high-throughput screening tests each substance at several concentrations.

Experiment [3] can be described thus: qHTS for identification of novel therapeutic agents for treatment of microphthalmiaassociated transcription factor (MiT) renal cell carcinoma (RCC) (AID 1963991). Note: potency is the fitted concentration of half-maximal effect. Conditions: CellTiter-Glo, 48 h; for z-score: stronger effect = lower value. The procedure, abridged:
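Curves over 11 concentrations were fitted to CellTiter-Glo luminescence, scaled between empty wells (0%) and DMSO (100%) viability. Cells were UOK109, UOK124 and UOK145 TFE3-fusion RCC lines at 500/well, exposed 48 hours at 37 C.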

Setting [4] is: measured here: PEO1 parental Z-AUC.
Where [5] appears, read: TFE3-RCC UOK109 viability, measured here: UOK109 Z-AUC.
Where [6] appears, read: TFE3-RCC viability, measured here: UOK124 Z-AUC.
The mark [7] stands for this setting: TFE3-RCC viability, measured here: UOK145 Z-AUC.

On to `CN(C)c1ccc(C(=O)NCCCCCCC(=O)NO)cc1`, for which, in experiment [1], the Potency was 526 nM (active). For the same molecule, the Z-AUC in experiment [2] was -1.48 (inactive); in experiment [2] (setting [4]) it was -0.12; in experiment [2] (measured here: PEO4 Z-AUC), -0.674.

In the case of `Cc1cc(O)c2c(c1)C(=O)c1cccc(O)c1C2=O`, the Potency result in experiment [1] was “inactive”. Further, the Z-AUC in experiment [2] was -0.855 (inactive); in experiment [2] (setting [4]) it was 0.00192; in experiment [2] (measured here: PEO4 Z-AUC), -0.281. The values for the z-score in experiment [3] (setting [5]), in experiment [3] (setting [6]) and in experiment [3] (setting [7]) were -0.138, 0.712 and 0.0822, respectively.

Consider `Cc1c2oc3c(C)ccc(C(=O)NC4C(=O)NC(C(C)C)C(=O)N5CCCC5C(=O)N(C)CC(=O)N(C)C(C(C)C)C(=O)OC4C)c3nc-2c(C(=O)NC2C(=O)NC(C(C)C)C(=O)N3CCCC3C(=O)N(C)CC(=O)N(C)C(C(C)C)C(=O)OC2C)c(N)c1=O` (stereo unspecified) (I: TVP[Sar][NMeV] / II: TVP[Sar][NMeV]; ester I:1-I:C, II:1-II:C; linker I:N-II:N via Actinocin(9to1); configuration not given here), for which, in experiment [1], the Potency result is “inactive”. Also, the Z-AUC in experiment [2] was -0.322 (inactive); in experiment [2] (setting [4]) it was -0.674; in experiment [2] (measured here: PEO4 Z-AUC), -0.27. Moreover, the z-score in experiment [3] (setting [5]) is -4.2; in experiment [3] (setting [6]) it was -4.25; in experiment [3] (setting [7]), -3.66.

As for `CC(=O)O[C@H]1C[C@@H]2CC[C@H]3[C@H]4C[C@H]([N+]5(C)CCCCC5)[C@@H](OC(C)=O)[C@@]4(C)CC[C@@H]3[C@@]2(C)C[C@H]1[N+]1(C)CCCCC1`, the Potency entry in experiment [1] was “inactive”. The figures for the Z-AUC in experiment [2], in experiment [2] (setting [4]) and in experiment [2] (measured here: PEO4 Z-AUC) were 0.98 (inactive), 1.06 and 1.25, respectively. Further, the z-score in experiment [3] (setting [5]) was 0.763; in experiment [3] (setting [6]) it was 0.611; in experiment [3] (setting [7]), -1.4.

`Cc1noc(-c2ccc(CSCCC(=O)O)cc2)c1NC(=O)OC(C)c1ccccc1Cl` (stereo unspecified): in experiment [1], the Potency entry is “inactive”. In addition, the values for the Z-AUC in experiment [2], in experiment [2] (setting [4]) and in experiment [2] (measured here: PEO4 Z-AUC) were -0.506 (inactive), -0.869 and -0.91, respectively. Besides, the results for the z-score in experiment [3] (setting [5]), in experiment [3] (setting [6]) and in experiment [3] (setting [7]) were -0.684, 0.0534 and 0.402, respectively.

Regarding `CC(=O)SCC(Cc1ccccc1)C(=O)NCC(=O)OCc1ccccc1` (stereo unspecified), in experiment [1], the Potency was 11800 nM (active). The Z-AUC in experiment [2] was 0.0229 (inactive); in experiment [2] (setting [4]) it was 1.28; in experiment [2] (measured here: PEO4 Z-AUC), 0.777.

`CCC[C@@H](C=O)NC(=O)[C@H](CC(C)C)NC(=O)[C@H](CC(C)C)NC(=O)OCc1ccccc1` (Cbz-Leu-Leu-[Nva]-aldehyde): the Potency in experiment [1] was 187 nM (active); in experiment [3] (TFE3-RCC UOK109 viability, active = Z-AUC below -0.8 in all three lines) it was 4180 nM (active). The Z-AUC was -1.63 (inactive) in experiment [2], -1.42 in experiment [2] (setting [4]) and -1.86 in experiment [2] (measured here: PEO4 Z-AUC). Also, the z-score was -1.03 in experiment [3] (setting [5]), -2.77 in experiment [3] (setting [6]) and -1.34 in experiment [3] (setting [7]).

As to `C=C[C@@H]1CN2CCC1C[C@H]2[C@H](O)c1ccnc2ccc(OC)cc12` (stereo partly specified), the Potency entry in experiment [1] is “inactive”. In addition, the Z-AUC in experiment [2] is -0.116 (inactive); in experiment [2] (setting [4]), 0.594; in experiment [2] (measured here: PEO4 Z-AUC), 0.97. The z-score was 0.232 in experiment [3] (setting [5]), 0.335 in experiment [3] (setting [6]) and 0.288 in experiment [3] (setting [7]).

Regarding `CCCCCCCCCCCCc1ccc(S(=O)(=O)Nc2nncs2)cc1`, the Potency result in experiment [1] was “inactive”. In addition, the Z-AUC in experiment [2] is -0.392 (inactive); in experiment [2] (setting [4]), 0.179; in experiment [2] (measured here: PEO4 Z-AUC) it was 0.202. Moreover, the z-score in experiment [3] (setting [5]) was found to be 1.37; in experiment [3] (setting [6]), 2.17; in experiment [3] (setting [7]), 1.03.

As for `CC(C(C)N1CC(=O)NC(=O)C1)N1CC(=O)NC(=O)C1` (stereo unspecified), in experiment [1], the Potency result is “inactive”. Moreover, the figures for the Z-AUC in experiment [2], in experiment [2] (setting [4]) and in experiment [2] (measured here: PEO4 Z-AUC) were 0.386 (inactive), 0.374 and 0.397, respectively. Moreover, the z-score in experiment [3] (setting [5]) is -0.243; in experiment [3] (setting [6]), -1.76; in experiment [3] (setting [7]), -0.193.

As for `O=C(c1ccc(F)cc1)N1CCC[C@H](c2nc(-c3ccc(F)cc3)no2)C1`, the Potency result in experiment [1] was “inactive”. The figures for the Z-AUC in experiment [2], in experiment [2] (setting [4]) and in experiment [2] (measured here: PEO4 Z-AUC) were 1.14 (inactive), 0.372 and 0.34, respectively. Besides, the z-score in experiment [3] (setting [5]) was determined as 1.39; in experiment [3] (setting [6]), 0.757; in experiment [3] (setting [7]), 0.391.

On to `Nc1nc(=O)n([C@H]2C[C@H](O)[C@@H](CO)O2)cc1F`, for which the Potency result in experiment [1] was “inactive”. Further, the Z-AUC in experiment [2] is -1.47 (inactive); in experiment [2] (setting [4]) it was -1.19; in experiment [2] (measured here: PEO4 Z-AUC), -0.999.

The record behind these values is PubChem BioAssay (NCATS).
